“And” between values parts separate entries of the source, which are not always exact repeats. Equal values may be shown once. Unmarked numbers belong to inactive results. Records with an inconclusive call do not appear. Entries that show only a call come without a potency. The source made the active and inactive calls. Unless noted, calls come from the whole dose curve; as a rule, active = well fitted curve in the direction sought with a large enough effect; inconclusive = small, poorly fitted or top-dose-only effect, or another doubt; inactive = no such curve, though single readings can be large; an effect the other way counts as inactive or inconclusive.
What was measured:
[1] = qHTS to identify inhibitors of the type 1 interferon - major histocompatibility complex class I in skeletal muscle: primary screen against the NCATS Pharmaceutical Collection (AID 1347407);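 note: luminescence of HiBiT knocked into endogenous HLA-B as interferon-induced MHC class I level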; note: potency is the fitted concentration of half-maximal effect
Summary of the method: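 Cells were seeded with 4 ng/ml IFN-beta, incubated 1 h, then dosed with compounds over eight 1:5 steps up to 46 uM final. After 24 h at 37 C, HiBiT lytic reagent was added and luminescence read after 10 min lysis in the dark.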

[2] = target: Protein phosphatase 1D (Homo sapiens) (UniProt O15297); test: RapidFire Mass Spectrometry qHTS Assay for Modulators of WT P53-Induced Phosphatase 1 (WIP1) (AID 1347424);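 note: amount of dephosphorylated VEPPL-S-QETFS peptide product formed by WIP1; series mostly up to about 63 µM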
Chain of Protein phosphatase 1D (Homo sapiens) (O15297 whole entry, looked up): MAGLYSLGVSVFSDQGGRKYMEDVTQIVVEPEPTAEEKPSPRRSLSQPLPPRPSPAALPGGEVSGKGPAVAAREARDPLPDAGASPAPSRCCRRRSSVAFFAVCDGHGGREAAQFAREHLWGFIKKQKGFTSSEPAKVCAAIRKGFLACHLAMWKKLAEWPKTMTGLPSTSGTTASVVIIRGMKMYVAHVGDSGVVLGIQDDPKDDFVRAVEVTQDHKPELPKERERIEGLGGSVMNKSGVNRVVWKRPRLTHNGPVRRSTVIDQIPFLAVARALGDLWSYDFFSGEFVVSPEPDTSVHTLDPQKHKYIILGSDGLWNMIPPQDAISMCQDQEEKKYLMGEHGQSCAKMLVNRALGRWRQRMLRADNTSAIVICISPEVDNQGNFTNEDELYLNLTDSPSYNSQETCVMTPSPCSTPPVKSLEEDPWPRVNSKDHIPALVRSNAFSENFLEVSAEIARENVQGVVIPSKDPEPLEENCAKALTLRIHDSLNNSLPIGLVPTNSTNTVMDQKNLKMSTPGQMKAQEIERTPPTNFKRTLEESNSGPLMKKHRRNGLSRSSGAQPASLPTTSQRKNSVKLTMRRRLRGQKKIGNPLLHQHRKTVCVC
Summary of the method: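 RapidFire mass spectrometry measured dephosphorylated peptide after 5 min room-temperature reaction of 2 uM VEPPL-pS-QETFS with 10 nM WIP1 (50 mM Tris-HCl pH 7.5, 30 mM MgCl2, 0.1 mM EGTA, BSA), following 1 hr compound preincubation; 1 uM isotope-labelled product standard.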

[3] = Primary qHTS for inhibitors of La Crosse Virus (LACV) - induced cell death in SH-SY5Y cells (AID 1508616);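 note: top concentration of the series differs between compounds; higher means more rescue of cells from virus-induced death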
Summary of the method: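 Screening measures cell viability in LACV-infected SH-SY5Y cultures. Compound was added before virus (0.01 MOI), and ATP was detected by luminescence 6 days later.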

[4] = target: Calcium and integrin-binding protein 1 (Homo sapiens) (UniProt Q99828); test: Primary qHTS for Identification of Calcium Integrin Binding Protein 1 (CIB1) Competitor (AID 1508620); note: potency is the fitted concentration of half-maximal effect;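 for activity change, negative = inhibition: GST tagged CIB1 binding a fluorescein labelled alphaIIb integrin peptide tracer; top concentration of the series differs between compounds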
Chain of Calcium and integrin-binding protein 1 (Homo sapiens) (Q99828 whole entry, looked up): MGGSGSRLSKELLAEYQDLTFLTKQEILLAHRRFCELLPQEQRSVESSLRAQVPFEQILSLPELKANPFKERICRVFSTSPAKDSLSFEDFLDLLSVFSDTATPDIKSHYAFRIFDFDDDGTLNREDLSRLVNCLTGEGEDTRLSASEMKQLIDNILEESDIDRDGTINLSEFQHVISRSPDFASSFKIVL
Summary of the method: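 CIB1-GST (1 uM final) and compound incubated 15 min at room temperature before adding FITC-alphaIIb peptide tracer (100 nM final). Competition for binding read by fluorescence polarization (ex 480, em 540) after another 15 min at room temperature.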

[5] = Primary qHTS for small molecule stabilizers of the endoplasmic reticulum resident proteome: Secreted ER Calcium Modulated Protein (SERCaMP) assay (AID 1508630); note: potency is the fitted concentration of half-maximal effect
Summary of the method: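 The SH-SY5Y reporter protocol was run at 3 concentrations up to 38.3 uM (primary) or 11 concentrations (follow-up): 16 h compound, 100 nM thapsigargin for 4 h, then extracellular luciferase luminescence.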

[6] = target: Cytochrome P450 2D6 (Homo sapiens) (UniProt P10635); test: Cytochrome P450 family 2 subfamily D member 6 (CYP2D6) small molecule antagonists: luciferase biochemical (cell-free) qHTS assay (AID 1645840; active = well fitted curve in the direction sought with a large enough effect in the repeat runs; an effect the other way counts as inactive or inconclusive; note: nearly all actives have a fitted effect of over 55% in size; note: potency is the fitted concentration of half-maximal effect; for activity change, negative = inhibition: series mostly up to about 57 µM)
Chain of Cytochrome P450 2D6 (Homo sapiens) (P10635 whole entry, looked up): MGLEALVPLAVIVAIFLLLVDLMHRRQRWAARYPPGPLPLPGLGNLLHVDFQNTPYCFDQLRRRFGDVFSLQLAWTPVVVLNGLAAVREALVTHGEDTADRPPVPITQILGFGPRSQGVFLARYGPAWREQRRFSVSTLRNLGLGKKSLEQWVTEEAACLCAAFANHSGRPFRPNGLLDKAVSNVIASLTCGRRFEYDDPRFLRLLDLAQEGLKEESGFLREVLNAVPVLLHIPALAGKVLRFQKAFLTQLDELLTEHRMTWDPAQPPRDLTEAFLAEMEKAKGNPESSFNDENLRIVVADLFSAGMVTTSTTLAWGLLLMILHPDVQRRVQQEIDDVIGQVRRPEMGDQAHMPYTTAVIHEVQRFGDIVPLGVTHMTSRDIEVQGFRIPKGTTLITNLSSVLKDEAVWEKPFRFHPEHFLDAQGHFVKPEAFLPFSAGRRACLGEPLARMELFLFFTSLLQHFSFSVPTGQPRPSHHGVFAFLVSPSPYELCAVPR
Summary of the method: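 P450-Glo CYP2D6 system: proluciferin substrate converted by enzyme to luciferin, read by luminescence proportional to activity. Enzyme-substrate mix with compound 10 min at room temperature, then NADPH regeneration 1 h before detection reagent.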

[7] = target: Cytochrome P450 2C9 (Homo sapiens) (UniProt P11712); test: Cytochrome P450 family 2 subfamily C member 9 (CYP2C9) small molecule antagonists: luciferase biochemical (cell-free) qHTS assay (AID 1645842; active = well fitted curve in the direction sought with a large enough effect in the repeat runs; an effect the other way counts as inactive or inconclusive; note: nearly all actives have a fitted effect of over 55% in size; note: potency is the fitted concentration of half-maximal effect; for activity change, negative = inhibition: series mostly up to about 57 µM)
Chain of Cytochrome P450 2C9 (Homo sapiens) (P11712 whole entry, looked up): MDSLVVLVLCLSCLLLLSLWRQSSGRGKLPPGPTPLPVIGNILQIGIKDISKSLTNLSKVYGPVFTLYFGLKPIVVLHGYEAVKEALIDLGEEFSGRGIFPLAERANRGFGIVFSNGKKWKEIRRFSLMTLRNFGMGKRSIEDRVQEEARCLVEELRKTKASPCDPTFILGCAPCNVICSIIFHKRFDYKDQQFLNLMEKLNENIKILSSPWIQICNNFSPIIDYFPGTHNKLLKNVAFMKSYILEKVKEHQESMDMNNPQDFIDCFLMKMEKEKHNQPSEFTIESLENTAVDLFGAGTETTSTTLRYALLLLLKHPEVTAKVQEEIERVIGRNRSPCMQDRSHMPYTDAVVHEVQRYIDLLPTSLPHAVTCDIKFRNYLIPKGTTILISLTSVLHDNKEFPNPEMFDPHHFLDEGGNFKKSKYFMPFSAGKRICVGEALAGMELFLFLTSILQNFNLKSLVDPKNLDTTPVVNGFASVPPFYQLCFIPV
Summary of the method: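 P450-Glo CYP2C9 system: proluciferin substrate with enzyme in mix containing 0.4% BSA, 10 min at room temperature, then NADPH regeneration solution added and incubated 1 h at 37C. Detection reagent stopped reaction; luminescence read after 20 min as RLU.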

[8] = A High-Content qHTS Against Drug Library for the Identification of Small Molecules that Inhibit DYT1 Early Onset Primary Dystonia-Associated Cell Pathology (AID 1645839; calls by dose curve; note: series mostly up to about 46 µM)
Summary of the method: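 High-content imaging quantified EGFP-TorsinA mislocalization in HEK293-derived cells inducibly expressing DYT1 mutant torsinA, after 48 h exposure to compound given together with tetracycline induction. Cell count served as a toxicity channel alongside %pathology.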

[9] = target: Protein phosphatase 1D (Homo sapiens) (UniProt O15297); test: Rhodamine-PBP qHTS Assay for Modulators of WT P53-Induced Phosphatase 1 (WIP1) (AID 1347425)
Summary of the method: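 5 nM WIP1 + 10 uM Rh-PBP, 50 mM Tris pH 7.5, 30 mM MgCl2, 1 mM TCEP, 0.1 mM EGTA, BSA; cpds pinned, 1 hr RT; + 10 uM phosphopeptide; fluorescence 1-min reads x 11 min; delta = f1 - f0.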

[10] = qHTS for inhibitors of adenylyl cyclases using a fission yeast platform: a pilot screen against the NCATS LOPAC library (AID 1347410)
Summary of the method: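 Growth medium went into the plates first, then compounds were pinned (final up to 57 µM), then CHP2027 yeast were added. Plates were incubated overnight (18 h) at 30C in the dark, and GFP was measured by laser scanning cytometry.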

[11] = qHTS to identify inhibitors of the type 1 interferon - major histocompatibility complex class I in skeletal muscle: primary screen against the NCATS Mechanism Interrogation Plate v5.0 (MIPE) Libary (AID 1347411); note: nearly all actives have a fitted effect of over 65% in size
Summary of the method: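 IFN-beta-driven (4 ng/ml) HLA-B-HiBit expression in CRISPR-tagged C25cl48 myoblasts; compounds 11-pt, 1:3, max 46 uM, 24 hr exposure; lytic NanoLuc complementation luminescence.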

[12] = target: Single-stranded DNA cytosine deaminase (Homo sapiens) (UniProt Q9GZX7); test: Validation qHTS assay for inhibitors of Activation Induced Cytidine Deaminase (AID): AID signal (AID 1347429)
Chain of Single-stranded DNA cytosine deaminase (Homo sapiens) (Q9GZX7 whole entry, looked up): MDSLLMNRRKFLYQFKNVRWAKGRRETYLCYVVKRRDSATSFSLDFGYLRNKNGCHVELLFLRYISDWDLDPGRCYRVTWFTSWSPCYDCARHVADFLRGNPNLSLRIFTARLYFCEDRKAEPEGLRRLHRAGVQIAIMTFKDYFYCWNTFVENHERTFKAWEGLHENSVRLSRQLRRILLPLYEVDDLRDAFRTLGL
Summary of the method: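 Compounds (up to 114 uM final) are tested against AID plus UDG using DJC20/DJC23 FRET substrate. Reactions incubate 4 hr at room temperature, receive NaOH for 30 min, and are read at Ex 540/Em 590 nm.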

[13] = target: Calcium and integrin-binding protein 1 (Homo sapiens) (UniProt Q99828); test: Validation qHTS for Identification of Calcium Integrin Binding protein 1 (CIB1) Competitor (AID 1508618)
Summary of the method: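 Displacement of FITC-alphaIIb peptide (100 nM) from CIB1-GST (1 uM) is monitored by polarization in quantitative HTS format; buffer carries 5 mM CaCl2 and 125 mM NaCl at pH 7.4, incubations are at room temperature.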

[14] = target: Papain (Carica papaya) (UniProt P00784); test: Primary qHTS assay for inhibitors of the protease papain (AID 1645873);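 note: papain turnover of Z-FR-AMC read as the AMC fluorescence gain over 10 min; series mostly up to about 50 µM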
Chain of Papain (Carica papaya) (P00784 whole entry, looked up): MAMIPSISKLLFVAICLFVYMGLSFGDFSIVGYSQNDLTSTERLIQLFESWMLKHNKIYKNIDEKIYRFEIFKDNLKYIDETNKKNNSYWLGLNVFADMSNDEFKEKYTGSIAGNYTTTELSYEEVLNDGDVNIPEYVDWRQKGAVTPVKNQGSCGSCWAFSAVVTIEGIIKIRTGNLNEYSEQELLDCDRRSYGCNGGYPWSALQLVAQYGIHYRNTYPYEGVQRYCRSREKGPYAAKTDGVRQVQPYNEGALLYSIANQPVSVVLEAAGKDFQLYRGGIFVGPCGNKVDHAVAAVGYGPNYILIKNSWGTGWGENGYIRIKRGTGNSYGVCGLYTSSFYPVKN

[15] = target: Calcium and integrin-binding protein 1 (Homo sapiens) (UniProt Q99828); test: Confirmatory qHTS for Identification of Calcium Integrin Binding Protein 1 (CIB1) Competitor (AID 1508617); note: potency is the fitted concentration of half-maximal effect; nearly all actives have a fitted effect of over 65% in size
Summary of the method: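 Confirmatory qHTS measures displacement of a FITC-alphaIIb peptide (100 nM) from CIB1-GST (1 uM) by fluorescence polarization. Calcium-containing HEPES buffer, pH 7.4; two 15 min room-temperature incubations.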

[16] = target: Cytochrome P450 3A4 (Homo sapiens) (UniProt P08684); test: Cytochrome P450 family 3 subfamily A member 4 (CYP3A4) small molecule antagonists: luciferase qHTS assay (AID 1645841; active = well fitted curve in the direction sought with a large enough effect in the repeat runs; an effect the other way counts as inactive or inconclusive; note: nearly all actives have a fitted effect of over 45% in size)
Chain of Cytochrome P450 3A4 (Homo sapiens) (P08684 whole entry, looked up): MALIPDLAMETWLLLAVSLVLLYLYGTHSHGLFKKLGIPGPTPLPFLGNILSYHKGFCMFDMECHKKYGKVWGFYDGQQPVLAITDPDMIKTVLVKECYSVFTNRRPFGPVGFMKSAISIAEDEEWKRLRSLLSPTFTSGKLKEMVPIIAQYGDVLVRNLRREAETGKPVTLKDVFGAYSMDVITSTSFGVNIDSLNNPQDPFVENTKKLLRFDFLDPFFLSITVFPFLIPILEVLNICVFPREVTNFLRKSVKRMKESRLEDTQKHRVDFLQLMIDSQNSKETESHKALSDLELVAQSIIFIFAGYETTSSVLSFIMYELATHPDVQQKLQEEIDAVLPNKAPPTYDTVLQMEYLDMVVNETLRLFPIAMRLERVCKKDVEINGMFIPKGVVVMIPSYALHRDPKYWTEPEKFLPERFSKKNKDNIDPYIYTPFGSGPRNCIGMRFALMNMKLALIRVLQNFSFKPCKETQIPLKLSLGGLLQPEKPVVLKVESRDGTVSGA
Summary of the method: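 Luminescent CYP3A4 activity readout: compounds plus enzyme-substrate mix 10 min at room temperature, reaction started with NADPH regenerating system for 1 h, stopped with detection reagent, read after 20 min. Ketoconazole served as control.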

CC(C)(C)CC(C)(C)c1ccc(O)c(Cc2ccc(Cl)cc2Cl)c1
Potency [1]: inactive
Potency [2]: inactive
Potency [3]: inactive
Potency [4]: inactive
Potency [5]: inactive
Potency [6]: 19.5 µM (active)
Potency [7]: 3.09 µM (active)

C/C=C(/C(=C/C)c1ccc(O)cc1)c1ccc(O)cc1
Potency [1]: inactive
Potency [3]: inactive
Potency [4]: inactive
Potency [5]: inactive
Potency [6]: 24.5 µM (active)
Potency [7]: 17.4 µM (active)

N[C@H](Cc1c[nH]c2ccccc12)C(=O)O
Potency [1]: inactive
Potency [3]: inactive
Potency [4]: inactive
Potency [5]: inactive
Potency [8]: inactive

CCCCCCCCCCCCCCCCOP(=O)([O-])OCC[N+](C)(C)C
Potency [1]: inactive
Potency [3]: inactive
Potency [4]: inactive
Potency [5]: inactive
Potency [7]: inactive

CCN1CCCC1=O
Potency [1]: inactive
Potency [4]: inactive
Potency [7]: inactive

Cc1cc(=O)n(-c2ccccc2)n1C
Potency [1]: inactive
outcome [9]: inactive
Potency [3]: inactive
Potency [4]: inactive
Potency [5]: inactive
Potency [8]: inactive
Potency [6]: inactive

O=C(OCC(O)CO)c1ccccc1Nc1ccnc2cc(Cl)ccc12 (stereo not drawn)
Potency [1]: inactive
Potency [3]: inactive
Potency [4]: inactive
Potency [5]: inactive
Potency [7]: 5.49 µM (active)

c1ccc(OCc2ccc(CCCN3CCOCC3)cc2)cc1
Potency [1]: inactive
outcome [9]: inactive
Potency [4]: inactive
Potency [5]: inactive
Potency [6]: 6.92 µM (active)
Potency [7]: inactive

CC(=O)OCC(=O)NCCCOc1cccc(CN2CCCCC2)c1
Potency [1]: inactive
outcome [9]: inactive
Potency [4]: inactive
Potency [5]: inactive
Potency [8]: inactive
Potency [7]: inactive

COc1ccc(OC)c(C(O)CNC(=O)CN)c1 (stereo not drawn)
Potency [1]: inactive
outcome [9]: inactive
Potency [3]: inactive
Potency [4]: inactive
Potency [8]: inactive
Potency [6]: inactive

CC[C@H](C)C(=O)O[C@H]1CCC=C2C=C[C@H](C)[C@H](CC[C@@H]3C[C@@H](O)CC(=O)O3)[C@H]21
outcome [10]: inactive
Potency [11]: inactive
Potency [12]: inactive
Potency [3]: inactive
outcome [13]: inactive
Potency [5]: 2 µM (active)
Potency [14]: inactive

O=c1ccc2ccccc2o1
Potency [1]: inactive
outcome [9]: inactive
Potency [3]: inactive
Potency [4]: inactive
Potency [8]: inactive
Potency [6]: inactive
Potency [7]: inactive

CN(C)/N=N/c1nc[nH]c1C(N)=O
Potency [1]: inactive
outcome [9]: inactive
Potency [3]: inactive
Potency [4]: inactive
Potency [5]: inactive
Potency [8]: inactive

C=C1C[C@H]2[C@@H]3C=C(C)C4=CC(=O)CC[C@]4(C)[C@H]3CC[C@]2(C)[C@@]1(OC(C)=O)C(C)=O
Potency [1]: inactive
outcome [9]: inactive
Potency [4]: inactive
Potency [5]: inactive
Potency [6]: inactive

Cc1nc2n(c(=O)c1CCN1CCC(c3noc4cc(F)ccc34)CC1)CCC[C@H]2O
Potency [1]: inactive
outcome [9]: inactive
Potency [3]: inactive
Potency [4]: inactive
Potency [5]: inactive
Potency [8]: inactive
Potency [6]: 12 µM (active)
Potency [7]: inactive

CC[C@@H](CO)NCCN[C@@H](CC)CO
Potency [1]: inactive
outcome [9]: inactive
Potency [3]: inactive
Potency [4]: inactive
Potency [8]: inactive
Potency [6]: inactive
Potency [7]: inactive

CC(=O)OCC(=O)[C@@]1(O)[C@H](C)C[C@H]2[C@@H]3CCC4=CC(=O)C=C[C@]4(C)[C@@]3(F)[C@@H](O)C[C@@]21C
Potency [1]: inactive
Potency [2]: inactive
Potency [3]: inactive
Potency [5]: inactive
Potency [8]: inactive

O=C1c2ccccc2C(=O)C1c1ccccc1
Potency [1]: inactive
Potency [3]: inactive
Potency [4]: inactive
Potency [5]: inactive
Potency [8]: inactive
Potency [6]: inactive
Potency [7]: inactive

NC[C@H]1O[C@H](O[C@H]2[C@H](O[C@@H]3O[C@H](CO)[C@@H](O)[C@H]3O)C(O)[C@H](N)C[C@@H]2N)[C@H](N)[C@@H](O)[C@@H]1O (stereo partly drawn)
activity change, negative = inhibition [1]: -10.7% [at 9.18 µM]
activity change [3]: -8.96% [at 0.858 µM]
Potency [4]: inactive
activity change, negative = inhibition [5]: -22.5% [at 7.35 µM]
% pathology change, negative = correction [8]: 1.85% [at 9.22 µM]
activity change, negative = inhibition [6]: 6.46% [at 11.5 µM]
activity change, negative = inhibition [7]: 8.72% [at 11.5 µM]

NCCCC[C@H](N[C@@H](CCc1ccccc1)C(=O)O)C(=O)N1CCC[C@H]1C(=O)O
Potency [1]: inactive
outcome [9]: inactive
Potency [3]: inactive
Potency [4]: inactive
Potency [8]: inactive
Potency [6]: inactive
Potency [7]: inactive

CCOc1ccc2nc3cc(N)ccc3c(N)c2c1
Potency [1]: inactive
outcome [9]: inactive
Potency [15]: 25.1 µM (active)
Potency [4]: 44.7 µM (active)
Potency [5]: inactive
Potency [8]: inactive
Potency [6]: 15.5 µM (active)
Potency [7]: inactive

CC(C)(CO)[C@@H](O)C(=O)NCCCO
Potency [1]: inactive
outcome [9]: inactive
Potency [3]: inactive
Potency [8]: inactive
Potency [6]: inactive
Potency [7]: inactive

CC1(C)O[C@@H]2C[C@H]3[C@@H]4C[C@H](F)C5=CC(=O)CC[C@]5(C)[C@H]4[C@@H](O)C[C@]3(C)[C@]2(C(=O)CO)O1
Potency [1]: inactive
outcome [9]: inactive
Potency [4]: inactive
Potency [5]: inactive
Potency [8]: inactive
Potency [6]: inactive
Potency [7]: inactive

NC(CS)C(=O)O (stereo not drawn)
Potency [1]: inactive
Potency [4]: inactive
Potency [8]: inactive
Potency [6]: inactive
Potency [7]: inactive

CC(C)=CCC1C(=O)N(c2ccccc2)N(c2ccccc2)C1=O
Potency [1]: 18.7 µM (active)
Potency [3]: inactive
Potency [5]: inactive
Potency [6]: inactive
Potency [7]: inactive

CN(C/C=C/c1ccccc1)Cc1cccc2ccccc12
Potency [1]: inactive
outcome [9]: inactive
Potency [4]: inactive
Potency [5]: inactive
Potency [8]: inactive
Potency [6]: 0.347 µM (active)
outcome [16]: inactive

O=C(OCCOCCO)c1ccccc1Nc1cccc(C(F)(F)F)c1
Potency [1]: inactive
Potency [4]: inactive
Potency [5]: inactive
Potency [6]: 27.5 µM (active)
Potency [7]: 17.4 µM (active)

NCCC(O)(P(=O)(O)O)P(=O)(O)O
Potency [1]: inactive
outcome [9]: inactive
Potency [4]: inactive
Potency [8]: inactive
Potency [6]: inactive
Potency [7]: inactive

CC(C)n1nc(-c2cc3cc(O)ccc3[nH]2)c2c(N)ncnc21
Potency [1]: 4.7 µM (active)
outcome [9]: inactive
Potency [3]: inactive
Potency [4]: inactive
Potency [5]: inactive
Potency [6]: 13.5 µM (active)
Potency [7]: 1.95 µM (active) and 1.51 µM (active)

— PubChem BioAssay (NCATS)
